PubChem BioAssay
The source made the active and inactive calls.

Columns and labels:
[1] = E. coli DRC41 culture turbidity changes, primary screen, E. coli filamentation inducer project, strain DRC41, OD650, 48 h (AID 1152);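 note: E. coli MC1000 strain DRC41 lacking acrAB efflux pump and sulA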; conditions: E. coli DRC41 (acrAB sulA), higher = more signal, called active from +8 up or from −8 down
[2] = small-molecule binders of probe aLefty1, primary screen, biochemical, small-molecule microarray, 635/667 nm fluorescence (AID 1153); conditions: higher = more signal;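 note: score merges spot fluorescence with signal-to-noise ratio from the scanned slide images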
[3] = PSAC antagonists in infected red cells, primary screen, cell-based, P. falciparum Indochina, OD700, 1 h (AID 1154); conditions: P. falciparum Indochina infected RBC osmotic lysis, higher = more signal, called active from +8 up or from −8 down
[4] = PSAC antagonists in infected red cells, primary screen, cell-based, P. falciparum Indochina, OD700, 2 h (AID 1155);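 note: lysis reports solute entry through the parasite surface anion channel PSAC; channel blockers reduce lysis of infected cells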; conditions: P. falciparum Indochina infected erythrocytes, osmotic lysis OD700; higher = more signal, called active from +8 up or from −8 down
[5] = osmotic lysis modulators in infected erythrocytes, primary screen, PSAC antagonist project, cell-based, P. falciparum Indochina, OD700, 3 h (AID 1156); conditions: higher = more signal, called active from +8 up or from −8 down
[6] = PSAC antagonists in infected red cells, primary screen, cell-based, P. falciparum Indochina, OD700, 18 h (AID 1157); conditions: P. falciparum Indochina infected erythrocytes, osmotic lysis OD700, 18 h; higher = more signal, called active from +8 up or from −8 down
[7] = modulators of S6 phosphorylation in cells, primary screen, cell-based, A549, cytoblot, luminescence, serum-stimulated (AID 1158); conditions: A549 phospho-S6 cytoblot, 5 h, higher = more signal;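 note: serum-stimulated A549 lung adenocarcinoma cells; signal is phosphorylated S6 detected by cytoblot immunostaining with HRP secondary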
[8] = biological target: NADPH oxidase 2 (Homo sapiens) (UniProt P04839); assay: NOX2-dependent H2O2 signal modulators, primary screen, NOX inhibitor project, cell-based, HEK293-NOX2, PMA-stimulated, Amplex Red fluorescence (AID 1159); conditions: 45 min, higher = more signal, called active from +8 up or from −8 down; note: test concentration not given here
Chain of NADPH oxidase 2 (Homo sapiens) (P04839 whole entry, looked up): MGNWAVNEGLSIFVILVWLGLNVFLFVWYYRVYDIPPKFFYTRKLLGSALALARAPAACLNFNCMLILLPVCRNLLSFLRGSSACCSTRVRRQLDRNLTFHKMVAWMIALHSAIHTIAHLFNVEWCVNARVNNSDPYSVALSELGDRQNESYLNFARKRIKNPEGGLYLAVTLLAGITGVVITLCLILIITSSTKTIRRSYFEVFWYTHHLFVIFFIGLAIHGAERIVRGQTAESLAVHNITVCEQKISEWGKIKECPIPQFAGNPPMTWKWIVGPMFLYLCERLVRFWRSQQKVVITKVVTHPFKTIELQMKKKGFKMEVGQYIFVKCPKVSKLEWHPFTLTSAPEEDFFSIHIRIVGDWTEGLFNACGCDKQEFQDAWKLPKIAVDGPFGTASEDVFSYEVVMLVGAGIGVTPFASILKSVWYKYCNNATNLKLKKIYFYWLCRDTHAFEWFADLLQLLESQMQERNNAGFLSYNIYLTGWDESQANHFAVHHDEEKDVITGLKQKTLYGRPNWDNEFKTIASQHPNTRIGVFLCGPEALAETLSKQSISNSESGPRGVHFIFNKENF

[9] = biological target: NADPH oxidase 4 (Homo sapiens) (UniProt Q9NPH5); assay: NOX4-dependent H2O2 signal modulators, primary screen, NOX inhibitor project, cell-based, HEK293-NOX4, tetracycline-induced, Amplex Red fluorescence (AID 1160); conditions: 45 min, higher = more signal, called active from +8 up or from −8 down
Chain of NADPH oxidase 4 (Homo sapiens) (Q9NPH5 whole entry, looked up): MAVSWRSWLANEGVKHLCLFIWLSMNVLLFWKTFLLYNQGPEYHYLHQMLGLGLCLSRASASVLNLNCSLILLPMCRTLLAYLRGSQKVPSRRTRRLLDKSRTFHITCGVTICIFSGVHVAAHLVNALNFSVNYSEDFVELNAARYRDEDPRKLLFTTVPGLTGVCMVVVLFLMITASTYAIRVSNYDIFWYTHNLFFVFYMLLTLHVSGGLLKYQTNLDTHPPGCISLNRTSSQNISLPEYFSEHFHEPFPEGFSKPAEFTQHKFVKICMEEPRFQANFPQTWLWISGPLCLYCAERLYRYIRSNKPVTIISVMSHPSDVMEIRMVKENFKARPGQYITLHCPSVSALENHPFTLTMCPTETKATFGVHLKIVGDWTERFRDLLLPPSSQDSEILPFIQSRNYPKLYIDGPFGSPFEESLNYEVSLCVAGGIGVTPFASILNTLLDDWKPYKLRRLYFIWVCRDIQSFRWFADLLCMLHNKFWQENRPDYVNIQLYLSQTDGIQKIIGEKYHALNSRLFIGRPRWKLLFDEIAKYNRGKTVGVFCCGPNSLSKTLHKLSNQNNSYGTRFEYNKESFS

[10] = biological target: NADPH oxidase 5 (Homo sapiens) (UniProt Q96PH1); assay: NOX5-dependent H2O2 signal modulators, primary screen, NOX inhibitor project, cell-based, HEK293-NOX5, Amplex Red fluorescence (AID 1161); conditions: HEK293-NOX5, ionomycin, 45 min, higher = more signal
Chain of NADPH oxidase 5 (Homo sapiens) (Q96PH1 whole entry, looked up): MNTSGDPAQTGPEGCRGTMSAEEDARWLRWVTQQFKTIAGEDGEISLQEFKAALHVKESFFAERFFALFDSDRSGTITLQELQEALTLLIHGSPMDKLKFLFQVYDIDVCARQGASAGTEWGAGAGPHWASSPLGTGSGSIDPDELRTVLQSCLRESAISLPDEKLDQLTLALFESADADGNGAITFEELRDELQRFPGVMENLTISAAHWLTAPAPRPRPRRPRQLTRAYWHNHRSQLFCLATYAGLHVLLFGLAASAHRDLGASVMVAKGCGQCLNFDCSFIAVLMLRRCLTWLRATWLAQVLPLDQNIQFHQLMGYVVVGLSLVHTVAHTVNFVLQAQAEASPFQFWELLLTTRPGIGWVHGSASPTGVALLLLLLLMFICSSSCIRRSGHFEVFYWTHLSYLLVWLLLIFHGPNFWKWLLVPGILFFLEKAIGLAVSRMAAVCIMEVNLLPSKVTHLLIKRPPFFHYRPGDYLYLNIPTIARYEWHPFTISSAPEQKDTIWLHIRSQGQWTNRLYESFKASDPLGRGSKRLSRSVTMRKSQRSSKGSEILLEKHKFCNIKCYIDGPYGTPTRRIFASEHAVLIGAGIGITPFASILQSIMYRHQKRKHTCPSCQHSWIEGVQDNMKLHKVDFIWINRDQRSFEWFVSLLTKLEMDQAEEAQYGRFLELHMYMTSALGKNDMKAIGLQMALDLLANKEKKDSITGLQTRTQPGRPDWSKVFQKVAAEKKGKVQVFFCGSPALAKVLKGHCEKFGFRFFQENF

| SMILES | z-score [1] | composite z-score [2] | z-score [3] | z-score [4] | z-score [5] | z-score [6] | z-score [7] | z-score [8] | z-score [9] | z-score [10] |
| --- | --- | --- | --- | --- | --- | --- | --- | --- | --- | --- |
| CCCNC(=O)[C@@]1(Sc2ccc(C)cc2)CC(=O)N(Cc2ccccc2Cl)[C@@H]1c1ccc(CO)cc1 | 2.06 (inactive) | 0.369 | 3.09 (inactive) | -0.114 (inactive) | -1.35 (inactive) | -0.772 (inactive) | 3.71 | -0.773 (inactive) | -0.99 (inactive) | -0.176 |
| CO[C@H]1O[C@H](CO)[C@@H](OC(=O)CCc2ccccc2)[C@@H]2OC(=O)[C@H](Cc3cccc(Br)c3)C/C=C/C[C@@H](Cc3cccc(Br)c3)C(=O)O[C@@H]12 | 3.1 (inactive) | -0.139 | 1.18 (inactive) | -0.807 (inactive) | -0.856 (inactive) | -1.19 (inactive) | 2.26 | 2.16 (inactive) | 1.57 (inactive) | 1.28 |
| CC(C)C[C@@H]1NC(=O)[C@H]2C[C@@H](C(=O)NCCCCCC[N+](C)(C)C)[C@@H](c3ccc(O)cc3)N2C1=O | 0.706 (inactive) | 0.0502 | 1.8 (inactive) | 0.459 (inactive) | -3.67 (inactive) | 0.0558 (inactive) | -0.496 | 1.04 (inactive) | 1 (inactive) | -0.306 |
| COCCCNC(=O)[C@@H]1c2ccccc2C(=O)N(CC23CC4CC(CC(C4)C2)C3)[C@H]1c1ccc(CO)cc1 | -0.162 (inactive) | 0.276 | 4.59 (inactive) | -0.14 (inactive) | 3.38 (inactive) | -0.877 (inactive) | 2.61 | -1.24 (inactive) | -2.34 (inactive) | -4.2 |
| Cc1ccc(N2C(=O)c3ccccc3[C@@H](C(=O)NCc3ccccc3)[C@@H]2c2ccc(CO)cc2)nc1 | 1.85 (inactive) | 0.26 | 2.1 (inactive) | -0.349 (inactive) | -0.199 (inactive) | -0.509 (inactive) | -1.72 | -0.109 (inactive) | 1.03 (inactive) | 0.298 |
| CCOC(=O)C1=CC[C@@H](c2ccc(-c3ccc(OCc4ccccc4)cc3)c(OC)c2)N(S(=O)(=O)c2ccc(C)cc2)[C@H]1c1ccccc1 | -0.0232 (inactive) | 0.404 | 2.67 (inactive) | 1.86 (inactive) | 0.487 (inactive) | 1.22 (inactive) | -0.533 | 1.31 (inactive) | 0.643 (inactive) | 0.429 |
| COC(=O)[C@@]1(Cc2ccccc2N=[N+]=[N-])N=C(c2ccc(OCCCO)cc2)O[C@H]1c1ccccc1CN=[N+]=[N-] | 0.383 (inactive) | 0.191 | 22.3 (active) | 8.71 (active) | 0.12 (inactive) | 3.46 (inactive) | 0.575 | -1.84 (inactive) | 0.483 (inactive) | -0.961 |
| Cc1ccc(S(=O)(=O)N2[C@@H](c3ccccc3)C(C(=O)O)=CC[C@H]2c2ccccc2)cc1 | -1.57 (inactive) | -0.0501 | 0.432 (inactive) | 0.798 (inactive) | 0.605 (inactive) | 0.83 (inactive) | -0.259 | -0.127 (inactive) | -0.375 (inactive) | -2.32 |
| CN1CCC(CCCO)=CC1C1CC1 (stereo not given) | 1.08 (inactive) | -0.0984 | -0.369 (inactive) | -1.58 (inactive) | -1.01 (inactive) | -1.9 (inactive) | 0.591 | 0.575 (inactive) | -0.0075 (inactive) | 0.0296 |
| O=C(NCc1ccccc1)c1ccc(Br)cc1[N+](=O)[O-] | -1.03 (inactive) | -0.17 | -0.403 (inactive) | -0.0642 (inactive) | -1.3 (inactive) | 0.0836 (inactive) | -0.597 | -0.564 (inactive) | -0.281 (inactive) | -0.032 |
| CCCN1C(=O)[C@@]2(CCS(=O)(=O)c3ccccc3)N=C(c3ccc(OCCCO)cc3)O[C@H]2c2ccccc21 | 0.33 (inactive) | 0.498 | 34.1 (active) | 32.4 (active) | 1.93 (inactive) | 3.19 (inactive) | 0.43 | -2.38 (inactive) | -0.683 (inactive) | -1.74 |
| COC(=O)C(CC#Cc1ccc2c(c1)[C@]1(C(=O)N2)[C@H](C(=O)N2CCCCCCC2)[C@H]2C(=O)O[C@H](c3ccccc3)[C@H](c3ccccc3)N2[C@@H]1c1ccc(O)cc1)C(=O)OC | 0.752 (inactive) | 0.297 | 0.561 (inactive) | -0.312 (inactive) | -0.221 (inactive) | -1.18 (inactive) | 1.28 | 0.455 (inactive) | 0.264 (inactive) | 0.147 |
| CCCC=C(CCC)[C@@H](NS(=O)(=O)c1ccc(C(F)(F)F)cc1)c1ccc(-c2ccccc2)cc1 | -1.78 (inactive) | 0.448 | 2.51 (inactive) | 0.329 (inactive) | -0.516 (inactive) | 0.543 (inactive) | 1.47 | -1.57 (inactive) | -0.618 (inactive) | 2.7 |
| O=C(NCC(F)(F)F)[C@@H]1c2ccccc2C(=O)N(Cc2ccccc2Cl)[C@H]1c1ccc(CO)cc1 | 0.774 (inactive) | -0.27 | 1.88 (inactive) | 0.839 (inactive) | 0.62 (inactive) | 0.157 (inactive) | -0.217 | -0.138 (inactive) | 0.22 (inactive) | -0.0659 |
| O=C1c2ccccc2[C@](Cc2ccccc2I)(C(=O)NCC(F)(F)F)[C@H](c2ccc(CO)cc2)N1Cc1ccccc1C(F)(F)F | 1.37 (inactive) | -0.597 | 2.78 (inactive) | 0.55 (inactive) | 0.564 (inactive) | 0.449 (inactive) | 0.179 | 1.27 (inactive) | 0.605 (inactive) | 2.32 |
| CC[C@H]1C2=C3C(CC[C@H]4C(OC)OC[C@](C)([C@@H]34)N(C(=O)OC(C)(C)C)C2)C(CO)C1CO (stereo not given in full) | -0.36 (inactive) | 0.631 | -0.51 (inactive) | -0.909 (inactive) | -0.337 (inactive) | -2.25 (inactive) | 1.59 | -0.108 (inactive) | -0.269 (inactive) | -2.77 |
| COc1ccc([Si](C)(C)[C@H]2[C@H](CCO)O[C@@]3(C(=O)N(Cc4ccc(N5CCCCC5=O)cc4)c4ccccc43)[C@@H]2C)cc1 | 0.178 (inactive) | 0.0361 | 29.4 (active) | 25.6 (active) | -0.512 (inactive) | 2.98 (inactive) | 1.26 | 1.11 (inactive) | 0.347 (inactive) | 1.5 |
| COCCOC(=O)N1C(=O)[C@@]2(c3cc(C#CCNC(N)=O)ccc31)[C@H](c1ccc(OCCO)cc1)N1[C@H](c3ccccc3)[C@H](c3ccccc3)OC(=O)[C@H]1[C@@H]2C(=O)N1CCCCCCC1 | 1.92 (inactive) | 1.16 | 1.96 (inactive) | 0.568 (inactive) | 0.465 (inactive) | -0.737 (inactive) | 1.01 | 2.38 (inactive) | 1.22 (inactive) | 0.765 |
| C[C@H]1NC(=O)[C@@H](C)NC(=O)[C@@]23C(=O)N[C@@H](Cc4ccccc4)C2[C@H](C)[C@@]2(C)O[C@H]2C3/C=C/C/C=C\CNC1=O (stereo not given in full) | 2.35 (inactive) | -0.245 | 1.27 (inactive) | 0.279 (inactive) | 0.234 (inactive) | 0.157 (inactive) | 0.52 | 0.248 (inactive) | -0.848 (inactive) | 0.442 |
| CC(C)[Si]1(C(C)C)OCc2cc(C3CC3)nc(-c3ccccc3)c21 | 2.37 (inactive) | -0.0573 | 2.84 (inactive) | 0.201 (inactive) | 0.531 (inactive) | -0.15 (inactive) | 1.34 | 1.86 (inactive) | 1.06 (inactive) | -1.28 |
| COc1ccc([C@H]2C[C@H]3C(Br)=C[C@]2(OC)C(=O)[C@]32CO2)cc1 | -0.882 (inactive) | -0.0536 | 0.262 (inactive) | 0.0516 (inactive) | -0.29 (inactive) | -0.21 (inactive) | -0.242 | 0.0866 (inactive) | 0.295 (inactive) | -0.292 |
| CC(=O)NCCCC[C@@H]1NC(=O)[C@@H]2C[C@H](C(=O)NCCCCCNC(=O)CS)[C@H](c3ccc(O)cc3)N2C1=O | 3.01 (inactive) | -0.0528 | 2.55 (inactive) | -0.247 (inactive) | -2.2 (inactive) | -1.04 (inactive) | 1.68 | 0.391 (inactive) | 0.284 (inactive) | 0.531 |
| O=C1O[C@@H](c2ccccc2)[C@@H](c2ccccc2)N2[C@@H](c3ccc(O)cc3)[C@]3(C(=O)Nc4ccccc43)[C@@H](C(=O)N3CCN(c4ncccn4)CC3)[C@H]12 | 3.11 (inactive) | -0.263 | 2.76 (inactive) | -0.363 (inactive) | 0.541 (inactive) | -1.54 (inactive) | 2.51 | 0.142 (inactive) | -0.0244 (inactive) | 1.51 |
| CO[C@H]1O[C@H](CO)[C@@H](OC(=O)Nc2ccc3c(c2)OCO3)[C@H](OC(=O)Nc2ccccc2)[C@@H]1OC(=O)Nc1ccccc1 | -1.51 (inactive) | 0.121 | 7.77 (inactive) | 0.903 (inactive) | -0.33 (inactive) | 0.717 (inactive) | 0.342 | 1.07 (inactive) | -0.393 (inactive) | -0.675 |
| CCN1C(C)=C(C(=O)OC)[C@@H](c2ccccc2)N2C(=O)[C@](O)(C(=O)OC)[C@@H](c3ccccc3)C(C(=O)c3ccccc3)=C12 | 0.282 (inactive) | -0.142 | 1.78 (inactive) | 0.489 (inactive) | 1.16 (inactive) | 0.978 (inactive) | 1.3 | 0.6 (inactive) | 0.828 (inactive) | -0.284 |
